This is an account of results in ChEMBL document CHEMBL3988442, “University of Dundee, Small-Polar-MMV Screening Library” (2021).

The target in the assay is T1, Aspartate--tRNA(Asp/Asn) ligase (Mycobacterium tuberculosis (strain ATCC 25618 / H37Rv)) (UniProt P9WFW3).
T1 sequence (whole entry): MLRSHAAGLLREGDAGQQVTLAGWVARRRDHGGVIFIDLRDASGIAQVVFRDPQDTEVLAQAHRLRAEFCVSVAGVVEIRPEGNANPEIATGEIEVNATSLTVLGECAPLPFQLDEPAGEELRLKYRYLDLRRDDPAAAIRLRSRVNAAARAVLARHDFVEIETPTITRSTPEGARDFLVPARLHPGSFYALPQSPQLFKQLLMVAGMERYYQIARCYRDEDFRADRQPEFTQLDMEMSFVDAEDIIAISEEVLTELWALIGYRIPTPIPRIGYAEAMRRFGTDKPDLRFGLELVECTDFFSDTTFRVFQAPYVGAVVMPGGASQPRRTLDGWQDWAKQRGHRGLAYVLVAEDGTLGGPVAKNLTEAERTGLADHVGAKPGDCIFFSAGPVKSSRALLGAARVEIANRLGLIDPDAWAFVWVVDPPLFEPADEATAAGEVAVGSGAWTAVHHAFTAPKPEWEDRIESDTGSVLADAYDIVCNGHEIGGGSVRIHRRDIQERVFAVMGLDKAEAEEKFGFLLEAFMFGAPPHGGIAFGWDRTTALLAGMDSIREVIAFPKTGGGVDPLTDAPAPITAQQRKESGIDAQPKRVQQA
The assay is described as follows: Assay for Asp RNA synthetase-1 from Mycobacterium tuberculosis. It is filed as functional. Also noted: scale not given: in the data most compounds retested in dose-response had high values. The note with it: 30 µM.
As to `Cc1cc(C)n(CC2CCCCN2CC(=O)Nc2cccnc2)n1` (stereo not given), the Percent Effect was -0.655%.

On to `CCOC(=O)C1CCCN(c2ccc(-c3nc(C)no3)cn2)C1` (stereo not given), for which the Percent Effect is -0.931%.

With `CC(C)c1nccn1CCCNC(=O)c1ccc(-c2cncnc2)nc1`, the Percent Effect was -1.78%.

Consider `FC(F)(F)C1CCCn2c(CNCc3ccsc3)nnc21` (stereo not given), for which the Percent Effect is -1.78%.

Turning to `CC(C)N(C)CC(=O)NC1CCc2nccn2C1` (stereo not given), the Percent Effect was 1.39%.

Regarding `O=C(NCc1ccncc1)N(Cc1ccccc1F)C1CC1`, the Percent Effect is -1.67%.

On to `Cc1nnsc1C(=O)N1CCC2(CC1)c1nc[nH]c1CCN2CC(C)C`, for which the Percent Effect was -1.53%.

As to `CC(C)(N)CN1CCC(c2nnc(CN3CCCC3)n2C2CC2)CC1`, the Percent Effect is -1.87%.

Consider `O=C(O)c1ccc(F)c(S(=O)(=O)Nc2c(F)cccc2-n2cccn2)c1`, for which the Percent Effect was -1.78%.

For the compound `Cn1cc(CNc2ncnc3c2CCN(Cc2ccsc2)CC3)cn1`, the Percent Effect was determined as 1.05%.

With `CCc1nc(NS(=O)(=O)c2ccc(F)cc2C)no1`, the Percent Effect was -2.08%.

`Cc1nn(CCn2ccnc2-c2cc3n(n2)CCCNC3)c(C)c1Cl`: the Percent Effect is -0.0115%.

For `Cc1cc(S(=O)(=O)N2CCCc3ccc(F)cc32)sc1C(=O)O`, the Percent Effect is 1.87%.

`CCCSCC(=O)Nc1ncn(CC(=O)NCc2ccccc2)n1`: the Percent Effect turned out to be 1.55%.

Turning to `Cc1noc(C)c1C(=O)N(C)Cc1nc(-c2ccccn2)no1`, the Percent Effect was -3.85%.

As to `CCn1cc(CN(C)C(=O)c2cccc(CCC(C)(C)O)c2)cn1`, the Percent Effect was -0.126%.

Take `Cc1cnc(C)c(N2CCN(Cc3ccc(-c4cc[nH]n4)o3)CC2)n1`: the Percent Effect came out at 0.816%.

For the compound `CCc1nc(C)c(C(=O)N2C[C@H]3CC[C@@H]2CN(S(=O)(=O)N(C)C)C3)s1`, the Percent Effect is -1.85%.

In the case of `CCCS(=O)(=O)N1CCC(NC(=O)c2ccc(Cl)s2)CC1`, the Percent Effect worked out at 0.379%.

Turning to `O=C(c1cnn(-c2ccccc2F)c1)N1CCN(CCO)CC1`, the Percent Effect was -3.94%.

As for `Cc1cnn(Cc2cc(F)ccc2F)c1NC(=O)C1COCCO1` (stereo not given), the Percent Effect was -0.287%.

Take `O=C(CN1CCNCC1)N1CC[C@@H](c2ccc3ccccc3c2)[C@H](O)C1`: the Percent Effect is -0.747%.

For `CC(C)N1CCC(NCc2cccnc2N(C)Cc2ccccc2)CC1`, the Percent Effect was -1.94%.

On to `CC(C)c1ncc(CN2C[C@@H](CN3CCC(CO)CC3)[C@@H](CO)C2)cn1`, for which the Percent Effect was -1.92%.

Turning to `Cc1cnn(Cc2cc(F)ccc2F)c1NC(=O)NC1CC1`, the Percent Effect was -1.44%.

For `CSc1cccc(CNC(=O)C2CC(=O)N(CCN(C)C)C2)c1` (stereo not given), the Percent Effect came to 2.84%.

Consider `COc1cccc(CN(C)C(=O)CN2CCN(CCO)CC2)c1`, for which the Percent Effect was -0.747%.

Turning to `CN(CCNC(=O)N1CCN(Cc2ccon2)CC1)C1CCCC1`, the Percent Effect is -5.04%.

Turning to `CC(C)(C)N1CC(C(=O)N2CCN(CCc3ccccc3)CC2)CC1=O` (stereo not given), the Percent Effect worked out at 0.448%.

For the compound `CCN(C)c1ccc(C(=O)N(CCOC)Cc2ccccn2)cc1`, the Percent Effect is 2.13%.

In the case of `COc1c(CNC2CCc3c(Cl)cccc32)c(C)nn1C` (stereo not given), the Percent Effect was -1.71%.

As to `CCS(=O)(=O)c1ccc(N2CCC(NC(=O)c3cnn(C)c3)CC2)cc1`, the Percent Effect is -0.471%.

Take `CCCNC(=O)CCNC(=O)Cc1nc(-c2ccco2)oc1C`: the Percent Effect was found to be 2.08%.

Turning to `O=C(NCCCn1ccnc1)N1CCCC1c1ccncc1` (stereo not given), the Percent Effect was -2.68%.

Consider `CCc1nc(CNC(=O)Nc2ccc(C(=O)NC)cc2C)cs1`, for which the Percent Effect is -0.0804%.

With `Cc1nc(C2CCCN2C(=O)CNS(C)(=O)=O)no1` (stereo not given), the Percent Effect is 0.586%.

Turning to `O=C1O[C@@H]2CN(Cc3cccc(F)c3)C[C@@H]2N1CCCN1CCOCC1`, the Percent Effect came to 0.287%.

For the compound `N#Cc1ccc(C2CC(=O)Nc3c2cnn3C2CCCC2)cc1` (stereo not given), the Percent Effect was -5.3%.

Take `CCc1nc(CCNC(=O)Nc2ccc(C(=O)NC)cc2C)cs1`: the Percent Effect is -2.88%.

Take `COc1ccccc1OCCN1CCCC(c2noc(C3CC3)n2)C1` (stereo not given): the Percent Effect is -2.65%.
